The values below come from ChEMBL document CHEMBL3433997, “St. Jude Leishmania screening dataset” (2016).

A word on the inhibition: it is the drop in the measured response relative to a control, in per cent.

The target of the assay is Solute carrier family 2, facilitated glucose transporter member 1 (Homo sapiens) (UniProt P11166). In words: ST_JUDE_LEISH: Cytotoxicity at 2uM final concentration against transgenic Leishmania Mexicana promastigotes LmGLUT1 that are glucose transport deficient and complemented with the human glucose transporter GLUT1. Activity is measured by DNA content using SYBR green in vitro. The assay is classed as functional.
Chain of Solute carrier family 2, facilitated glucose transporter member 1 (Homo sapiens) (P11166 whole entry): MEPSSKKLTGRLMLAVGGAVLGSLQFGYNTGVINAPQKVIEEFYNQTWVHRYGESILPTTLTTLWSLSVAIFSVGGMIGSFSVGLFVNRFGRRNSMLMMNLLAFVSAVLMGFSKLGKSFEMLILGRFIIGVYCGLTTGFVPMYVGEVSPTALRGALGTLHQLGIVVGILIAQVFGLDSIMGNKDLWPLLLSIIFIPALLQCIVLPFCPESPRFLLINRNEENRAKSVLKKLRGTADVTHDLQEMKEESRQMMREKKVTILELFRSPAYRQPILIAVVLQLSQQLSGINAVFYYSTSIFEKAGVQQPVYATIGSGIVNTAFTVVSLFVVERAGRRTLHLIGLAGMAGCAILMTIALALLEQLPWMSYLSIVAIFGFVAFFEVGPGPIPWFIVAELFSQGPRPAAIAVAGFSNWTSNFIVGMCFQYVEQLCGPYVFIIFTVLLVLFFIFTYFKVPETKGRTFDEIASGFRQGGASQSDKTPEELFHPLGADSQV
In the case of `Oc1ccc2[nH]c(-c3ccc(F)cc3F)nc2c1CN1CCC(O)(c2ccccc2)CC1`, the inhibition is -0.28%.

As for `CC(Cc1ccc(NC(=O)c2ccc(CNCc3ccccc3)cc2)cc1)N(CCc1cccc(Cl)c1)C(=O)OC(C)(C)C` (stereo not given), the inhibition came to 6.08%.

For the compound `Cc1cccc(Nc2nc(N)c3ccccc3n2)c1`, the inhibition was determined as 20.9%.

Take `Cc1nc(C)c(CC(=O)Nc2cccc(-c3cccc(-c4nc5cc(C(F)(F)F)ccc5[nH]4)c3)c2)s1`: the inhibition came to 2.61%.

In the case of `CC(C)n1cc(CN2CCCC(C(=O)Nc3cccc(-c4cc5ccccc5[nH]4)c3)C2)cn1` (stereo not given), the inhibition was 2.2%.

For the compound `CN1CCCC1CCNc1ncc2c(-c3ccc(NC(=O)Nc4cc(C(F)(F)F)ccc4F)c(F)c3)nn(C)c2n1` (stereo not given), the inhibition was -1.71%.

Regarding `COc1c(C(=O)NC2CCN(Cc3ccccc3)C2)cnc2ccccc12` (stereo not given), the inhibition stood at 11.8%.

For `Cc1ccc(NC(=O)c2ccc3nccnc3c2)cc1OC1CCN(Cc2ccc(F)cc2)CC1`, the inhibition was 10.6%.

As to `COc1ccc(CNC2Cc3ccccc3C2)cc1-c1ccc(S(=O)(=O)NCCN2CCCC2)cc1`, the inhibition turned out to be 3.15%.

Regarding `CN1CCCN(Cc2ccc(-c3ccc(NC(=O)c4ccc(C#N)cc4)cc3)cc2)CC1`, the inhibition worked out at 0.69%.

Regarding `CN1CCCN(Cc2ccc(-c3cccc(NC(=O)c4cccc(Cl)c4)c3)cc2)CC1`, the inhibition was 16.5%.

On to `CCN(CCO)Cc1ccc(-c2ccc(NS(=O)(=O)c3cccc4cccnc34)cc2)cc1`, for which the inhibition is 89.5%.

Turning to `COc1ccc(C(=O)Nc2nonc2-c2ccc(OC)c(OC)c2)cc1Cl`, the inhibition was -0.82%.

`Cc1c(C(=O)Nc2cc(Sc3ccc(F)cc3)cc([N+](=O)[O-])c2)sc2ncn(Cc3ccccc3F)c(=O)c12`: the inhibition is 9.44%.

For the compound `Cc1ccc2c(OCCN3CCC(Cc4cc5c(cc4F)OCC(=O)N5)CC3)cc(F)cc2n1`, the inhibition was 5.35%.

With `CN1CCN(Cc2cccc(Nc3nccc(Nc4ccc(Oc5ccccc5)cc4)n3)c2)CC1`, the inhibition came out at 1.89%.

As for `CC1CCCC(NCc2c(O)ccc3ccccc23)C1` (stereo not given), the inhibition amounted to 3.58%.

In the case of `Cc1cc(-c2ccc(CNC3CCN(C)CC3)cc2)ccc1S(=O)(=O)NCc1ccccc1`, the inhibition amounted to 3.29%.

`Cc1cccc2nc(-c3cccc(-c4cccc(CNCc5ccc(S(C)(=O)=O)cc5)c4)c3)[nH]c12`: the inhibition worked out at 1.64%.

Take `COc1ccc(Nc2nc(N/N=C/c3ccc(-c4ccc([N+](=O)[O-])cc4)o3)nc(Nc3ccccc3)n2)cc1`: the inhibition is 14.4%.

For `Cc1ccccc1NC(=O)C1CSCN1C(=O)OCc1ccccc1` (stereo not given), the inhibition is -1.39%.

On to `CCOc1cc(C(=O)NCc2cc(Cl)cc(Cl)c2)ccc1-c1nc2cc(Cl)ccc2[nH]1`, for which the inhibition was determined as 1.6%.

Turning to `CCNc1cc(C(=O)N[C@@H](Cc2ccccc2)[C@H](O)CNC2(CCC(C)C)CC2)cc(N2CCCCS2(=O)=O)c1`, the inhibition is -1.85%.

For the compound `O=C(Nc1ccccc1N1CCOCC1)c1ncoc1-c1ccccc1C(F)(F)F`, the inhibition was 3.99%.

Consider `O=C(Nc1ccc(S(=O)(=O)N2CCCCC2)cc1)c1cc(-c2cc(Cl)ccc2O)n[nH]1`, for which the inhibition was determined as 6.03%.

Turning to `O=C(Nc1ccncc1)c1cn(-c2ccccc2)nc1-c1cccs1`, the inhibition amounted to 5.19%.

`Cc1nc(C)c(-c2ccc(-c3ccc(F)cc3)cc2)c(O)c1Cl`: the inhibition came to 1.77%.

Regarding `CCN(CC)CCCNCc1ccc(-c2ccc(C(F)(F)F)cc2)cc1`, the inhibition is 5.63%.

Consider `N#Cc1ccc2c(c1)CCN(CCC1CCC(NC(=O)/C=C/c3cc(Br)cs3)CC1)CC2` (stereo not given), for which the inhibition was 5.26%.

For the compound `CS(=O)(=O)Nc1cccc(-c2cnc3[nH]cc(-c4cccc(CN)c4)c3c2)c1`, the inhibition is 4.77%.

As for `CN(C)CCN(C)Cc1cccc(-c2ccc3c(Nc4ccc(F)cc4Cl)ccnc3c2)c1`, the inhibition is 1.88%.

On to `Cc1cc(N[C@@H](CC(C)C)C(=O)NCc2cccc(F)c2)nc(NCCc2ccccc2)n1`, for which the inhibition was found to be 3.97%.

As for `CN(C)c1ccc(CN2CCC(CNC(=O)c3cc(-c4cccc(F)c4)cs3)C2)cc1` (stereo not given), the inhibition was -1.95%.

On to `COc1ccc(C(=O)NCc2ccccc2-c2ccc(C(C)(C)C)cc2)cc1O`, for which the inhibition came out at 3.25%.

As to `COc1ccc2nccc([C@@H](O)CN3CCC(NCc4ccc5c(n4)NCCC5)CC3)c2c1`, the inhibition came to 6.88%.

For `CN(C)CCOc1ccc(-c2cc(-c3ccc(Cl)c(O)c3)c(-c3ccncc3)o2)cc1`, the inhibition was 4.55%.

Turning to `CC(C)CCNC(=O)C1Cc2c([nH]c3cc(Br)ccc23)C2(CCN(CCc3ccccc3)CC2)N1` (stereo not given), the inhibition was found to be 3.44%.

Take `O=C(Nc1ccc(OC2CCN(Cc3ccc(F)cc3)CC2)cc1)c1cccs1`: the inhibition was -0.82%.

For `Cc1c(CC(=O)N(C)C2CCN(CCCCCNC(=O)/C=C/c3ccc(Cl)c(Cl)c3)CC2)sc2ccc(Cl)cc12`, the inhibition was found to be 7.99%.

Regarding `Cc1nnc2c(N(C(=O)NCCc3ccccc3)C(=O)NCCc3ccccc3)cc3cc(Cl)ccc3n12`, the inhibition came out at 11.2%.
